Assay outcomes as filed in PubChem.
Pf growth 96h: Primary qHTS for delayed death inhibitors of the malarial parasite plastid, 96 hour incubation; Potency, µM (doses to about 28.7 µM), for the others: at the top dose activity change, negative = inhibition, actives largely listed as inhibitors; P. falciparum luciferase reporter growth, 96 h; 320,000 tested, 6.9% active; AID 504834, 2011; note: % is set by controls: 0 for no effect and ±100 for the full control effect
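Erythrocytes infected with luciferase-expressing P. falciparum were dispensed at 2% hematocrit and 0.05% parasitemia (final), then incubated with compounds 96 hours at 37 C in 5% CO2. Luminescence after detection reagent addition reported growth.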
Pf growth 48h: Primary qHTS for delayed death inhibitors of the malarial parasite plastid, 48 hour incubation | Potency, µM (highest dose often 28.7 µM), for inactives: at the top dose activity change, negative = inhibition, usual class: inhibitors | AID 504832, 2011 | P. falciparum luciferase growth in erythrocytes, 48 h | 310,000 tested, 5.9% active; note: % is set by controls: 0 for no effect and ±100 for the full control effect
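Growth was read as firefly luciferase luminescence after a 48 h, 37 C, 5% CO2 exposure of compounds to reporter-bearing P. falciparum cultures (0.1% parasitemia, 2% hematocrit final) in Albumax-supplemented RPMI 1640.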
AMA1 RON2 block: qHTS for Inhibitors of AMA1-RON; Towards Development of Antimalarial Drug Lead: Primary Screen. Plasmodium falciparum AMA1 (3D7) - RON2 peptide interaction. AlphaScreen AMA1-biotinylated RON2 peptide binding. Potency, µM (highest dose often 58.2 µM), without a hit: at the top dose activity change, negative = inhibition, most hits filed as inhibitors. 360,000 tested, 0.2% active. AID 720542, 2013;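 note: 0% = vehicle wells and -100% = peptide control; nearly all actives have a fitted effect of over 45% in size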
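AMA1 (3D7) with his tag at 25 nM final met compounds first, then biotinylated RON2 peptide at 25 nM; detection used donor plus acceptor beads, 10 µg/mL apiece, read by AlphaScreen after 30 min at room temperature.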
Sm TGR block: qHTS Assay for the Inhibitors of Schistosoma Mansoni Peroxiredoxins | Schistosoma mansoni thioredoxin glutathione reductase (TGR), Q962Y6 | purified TGR, DTNB reduction, TNB absorbance 405 nm | Potency, µM (series often up to 114 µM), for the others: top-dose activity change, negative = inhibition, actives largely listed as inhibitors | 360,000 tested, 3% active; note: % is set by controls: 0 for no effect and ±100 for the full control effect; nearly all actives have a fitted effect of over 60% in size
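TGR 20 nM + NADPH 100 uM (dispensed conc.), cpd preinc 15 min RT; start with NADPH (500 uM addition) then DTNB (15 mM addition). Kinetic TNB absorbance, 405 nm filter. Four-parameter Hill fit across titration.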
NS1 function inh: qHTS Assay for Inhibitors of Influenza NS1 Protein Function | 270,000 tested, 0.4% active | Potency, µM (highest dose often 46.1 µM), inactives show at the highest dose activity, positive = more growth; calls by dose curve; note: actives are rising curves; nearly all actives have a fitted effect of over 50% in size
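In this qHTS, NS1 from influenza A is expressed in budding yeast, where it slows growth. Cells are switched from glucose to 2% galactose medium (pH 6.0, -URA), treated with compound, and growth recovery is read at OD600.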
* marks the source's active call; other numbers are inactive results; u = inconclusive; x = no result given; [ ] = dose if it differs, or a comment. A selection: hits, their analogues and other compounds. The true share with any hit is near 11%. Unless noted, calls come from the whole dose curve; as a rule, active = well fitted curve in the direction sought with a large enough effect; inconclusive = small, poorly fitted or top-dose-only effect, or another doubt; inactive = no such curve, though single readings can be large; an effect the other way counts as inactive or inconclusive. Potency is the fitted concentration of half-maximal effect.

SMILES | Pf growth 96h | Pf growth 48h | AMA1 RON2 block | Sm TGR block | NS1 function inh
CCCOc1ccccc1NC(=O)/C=C/c1ccc(OC)c(S(=O)(=O)N2CCOCC2)c1 | x | x | -7% | x | x
COc1ccccc1OCC(=O)Nc1cc(Cl)ccc1N1CCCCC1 | u | 10µM* | -9%[11.6 µM] | -3% | x
CCN(CC)CCNC(=O)c1cc2c(-c3ccc(Cl)cc3)nn(C)c2s1 | -26% | x | -4% | -9% | -6%
Cc1c(O)c(=O)n(-c2ccccc2)n1C | 35% | 1% | -18% | 11µM* | x
COC(=O)c1c(NC(=O)Cc2coc3cc(C)ccc23)sc2c1CCC2 | x | x | x | -2% | x
CC(C)(C)NC(=O)C(c1c[nH]c2ccccc12)N(C(=O)Cn1nnc(-c2ccc(F)cc2)n1)c1cccc(O)c1 (centres undefined) | u | 2.6µM* | -6% | -10% | u
O=C(Nc1nc(-c2ccccn2)cs1)c1ccccc1-n1cnnn1 | 1.7µM* | u | -30% | 4% | -11%
COc1ccc(N2CCN(C(=O)c3cn(C4CCCC4)c(=O)c4c3c3ccccc3n4C)CC2)cc1 | 33% | x | 14µM* | -20% | 10%
C#CCOCCOCCOCCNc1nc(N2CCN(C(=O)CCCCCCCCCCNC(=O)[C@H](CCCCN)n3cc(C[C@@H](C)CC)nn3)CC2)nc(N2CCN(C(=O)CCCCCCCCCCNC(=O)[C@@H]([C@H](C)O)n3cc(C)nn3)CC2)n1 | 0.37µM* | 2.1µM* | u | 7% | x
CCC(CC)C(=O)Nc1ccc2nc(SCC(=O)N3c4ccccc4CC3C)sc2c1 (centres undefined) | x | x | x | 1% | x
CCCC[C@@H]1C[C@H]1[C@@H](NC(=O)c1cccs1)c1ccc(C(F)(F)F)cc1 | x | x | 7% | x | x
CC(C)CC1c2[nH]c3ccccc3c2CCN1CCCn1cccn1 (centres undefined) | 13µM* | u | -13% | -22% | -9%
N#C/C(=C\c1c[nH]c2ccc(Br)cc12)c1ccccn1 | 9.3µM* | u | 6% | 5% | 4%
COc1ccccc1C1(CC(=O)Nc2nccs2)CCOC(C(C)C)C1 (centres undefined) | 13µM* | u | -6% | 17% | 2%
COc1ccc(Br)cc1CN1CCN(C(=O)c2cccc(F)c2)CC1 | 30% | -18% | -21% | 1% | -10%
O=C(N/N=C/c1ccccc1)c1ccco1 | 40% | 76% | 29% | 4% | -7%
CCS(=O)(=O)N1CCN(C(=O)c2ccco2)CC1 | x | 5% | 9% | 35% | 0%
Cc1nc2cc(N3CCCCC3)c(NC(=O)c3cccnc3)cc2c(=O)n1Cc1ccccc1 | x | 2.9µM* | -10% | 0% | -2%
Cc1nc(NC(=O)c2ccccc2)sc1-c1cc(C(=O)NCCO)nn1Cc1ccccc1 | x | x | -15% | x | x
Cc1cc(C(=O)COc2cccc3cccnc23)c(C)n1C | 3.3µM* | 12µM* | 22% | -22% | -15%
CC1=C(C(=O)Nc2ccccc2)C(c2ccco2)C(C#N)=C(SCC(=O)Nc2cccc(C)c2C)N1 (centres undefined) | u | 2.6µM* | -3% | -12% | u
O=C(c1ccc2n[nH]nc2c1)N1CCN(c2ccc(C(F)(F)F)cn2)CC1 | u | u | 76% | -4% | x
Cc1nc2c(oc3ccccc32)c(=O)o1 | x | u | 10% | 11µM* | -13%
Cc1cc(NC(=O)CCOc2ccc(F)cc2)no1 | 4% | 65% | 9% | 0.71µM* | 0%
CC(=O)c1c(C)[nH]c(C(=O)Nc2ccc(F)c(F)c2F)c1C | u | 13µM* | -23% | -1% | -7%
SMILES | Pf growth 96h | Pf growth 48h | AMA1 RON2 block | Sm TGR block | NS1 function inh
CCc1nnc(NC(=O)CSc2nc(N)c(NC(=O)c3ccc(OC)cc3)c(=O)[nH]2)s1 | -13% | 3% | 14% | 1% | 3%
CCOC(=O)CSc1nnc(NCC(=O)OC(C)C)c(=O)[nH]1 | u | -1% | 29% | 13µM* | 6%
COc1ccccc1CN(Cc1nc2ccccc2c(=O)[nH]1)C(=O)Nc1cccc(C)c1 | 9.3µM* | x | 9% | 3% | -58%
CCCn1c(Nc2nc3ccccc3n2C)nc2ccccc21 | 7.4µM* | 7.4µM* | 28% | 2% | -189%
c1cncc(C(c2nnnn2C2CCCCC2)N2CCN3CCCC3C2)c1 (centres undefined) | -57% | -23% | 6% | -22% | 7%
Cc1c(-c2c(C#N)c(N)nc3c2CCCCCC3)cnn1C | 10µM* | u | -2% | -13% | -2%
Cc1cccc(Cc2nnc(CCC(=O)N(CC3CC3)CC3CCCO3)o2)c1 (centres undefined) | u | -16% | 5% | -13% | -4%
O=C(NCCCn1ccnc1)c1ccc(-c2cccc(Cl)c2Cl)o1 | x | x | -23% | x | x
O=C(NC1CCCC1)c1ccc2c(=O)n(Cc3ccccc3)c(SCc3ccccc3)nc2c1 | x | x | x | 0% | x
C[C@H](NC(=O)c1ncn2c1c(=O)[nH]c1ccc(Br)cc12)c1ccccc1 | x | x | -6% | x | x
Cc1ccc(CC(=O)CCc2ccccc2)cc1 | 64% | 25% | 74% | 6% | x
COc1cc(OC)cc(C(=O)NC(C(=O)NCCN(C)C)C23CC4CC(CC(C4)C2)C3)c1 (centres undefined) | 2%[5.75 µM] | u | -5% | 0% | -1%
Cc1ccccc1CN1CCC(n2nccc2NC(=O)CCOc2ccccc2)CC1 | 4.1µM* | u | -10% | 3% | 8%
COc1ccc(C(O)C(CN2CCOCC2)c2ccccc2)cc1 (centres undefined) | 9.3µM* | u | -6% | 1% | 11%
COc1cccc(N2C(=O)C(O)=C(C(C)=O)C2c2ccc(OC)c(OC)c2)c1 (centres undefined) | u | 13µM* | -8% | -9% | 15%
Cc1ccc2cc(CN(Cc3ccco3)C(=O)c3cccs3)c(=O)[nH]c2c1 | -30% | u | -5% | 40µM* | 18%
COc1ccc(C[C@H]2CN3C(=NC[C@@H]3C(C)C)N2CCNC(=O)CCC2CCCCC2)cc1 | 4.7µM* | u | -6% | -2% | 4%
CC(=O)Nc1ccc(NC(=O)c2cc[n+]([O-])cc2)cc1 | 8% | -7% | -11% | 1% | 13%
COc1ccccc1[C@@H]1C(c2cccc(C)c2)=NN(c2ccccc2)[C@H]1C(=O)N1CCOC1=O | 10µM* | 13µM* | 30% | -8% | u
CCN(CC)S(=O)(=O)c1cccc(NC(=O)Nc2cccc(C(F)(F)F)c2)c1 | 4.1µM* | x | -5% | -2% | 19%
N#CCCOC1(C#CCN2CCCC2)CCCCC1 | u | 3% | 26% | -31% | -12%
CCN1CCN(CCC(=O)Nc2ccccc2)CC1 | 13µM* | 70% | 4% | 2% | 21%
CCCCc1c(-c2ccc(F)cc2)ncn1CCc1ccccc1OC | x | x | -29% | x | x
N#C[C@H]1CN[C@H](N)N[C@@H]1N | x | x | x | x | 1%
Cc1ccc(C(=O)Nc2cc(Cl)ccc2OC(=O)c2ccc(C)cc2)cc1 | 0.47µM* | u | x | 2% | -24%
Cc1ccc(C)c(N2CC(O)(c3cccs3)[N+]3=C2CCCC3)c1 (centres undefined) | u | 10µM* | -8% | -6% | x
